# Laboratory results as given in PubChem BioAssay AID720536 (National Center for Advancing Translational Sciences (NCATS), 2013).
# Out of some 1,600 compounds screened, about 650 (41%) were called active. Roughly 39% stayed inconclusive and do not appear here. Calls follow the shape of the dose curve; as a rule, active = well fitted inhibition curve with a large enough effect; inconclusive = small, poorly fitted or top-dose-only effect; inactive = no such curve, though single readings can be large or run the other way. The set was probably picked from earlier hits. Only a selection was taken, and actives are over-represented in it overall.
# Test: qHTS for Inhibitors of TGF-b: CCL64 Cells Orthogonal Assay for Cherry Picks; also: nearly all actives have a fitted effect of over 65% in size
# Conditions: CCL64 CAGA-GFP reporter, TGF-b stimulated, GFP fluorescence, 18 h; series mostly up to 46.1 µM
# From the text: TGF-b is a main component in the TGF-b signaling pathway which plays diverse roles in cellular and development pathways. TGF-b is the mediated by the transcription factors Smads. Although the Smad-dependent pathway is the primary canonical TGF-b signaling node, TGF-b1 can also activate alternative signaling pathways, including those involving MAPK (ERK, JNK and p38). This interaction may mediate or enhance Smad-dependent responses, or can exert Smad-independent effects. The complexity of this signaling cascade allows the TGF-b superfamily to perform unique, overlapping or redundant functions. We believe that targeting the TGF-beta pathway at the Smad-transcription factor level may eliminate the consequences of disrupting the entire pathway and offer specificity without affecting other signaling pathways. Smad3 is the primary transducer of TGF-b's signals and Smad3 regulates many functions attributed to TGF-b signaling. We hypothesize that Smad3 inhibitors will selectively eliminate Smad3-specific TGF-beta signals without undesired off-target effects. We aim to identify Smad3-small molecule antagonists using a quantitative high throughput screening (qHTS) approach. A high-throughput assay was developed to screen the NIH Molecular Libraries Small Molecule Repository (MLSMR). This is a cell based assay, where TGF-b is tagged with GFP. This orthogonal assay was run using CCL64 cells (as opposed to HepG2); activity was desired in this assay as this indicated the hits identified from the screen are not a cell-based artifact. MH087449NIH Chemical Genomics Center [NCGC] NIH Molecular Libraries Probe Centers Network [MLPCN] MLPCN Grant: MH087449 Assay Submitter (PI): Sushil Rane, National Institute of Diabetes and Kidney Diseases
# Suspensions of trypsinized CCL64 CAGA-GFP cells were dispensed into white, tissue culture-treated, solid 1536-well plates at 5uL/well (1000 cells/well final concentration) in DMEM medium supplemented with 1% FBS. Plates were incubated at 37 degrees C for 2 hours, after which 23 nL of compounds or DMSO were delivered to each well using a pin tool. One uL of recombinant TGF-beta in DMEM (1% FBS) was then dispensed (500 pg/mL final concentration), and plates were incubated at 37 degrees C for 18 hours. The plates were measured on an Acumen eX3 Explorer plate reader for GFP fluorescence (ex488/em500-530). GFP values were calculated by determining the mean GFP fluorescence of individual cells, and compiling these values for each well to determine a total well GFP signal. The %Activity was determined from the corrected fluorescence values. A titration of the known TGF-B inhibitor SB431542 was included to monitor plate performance, while unstimulated […] (-TGF-B) control wells were used to normalize %Activity of identified inhibitors; unstimulated wells corresponded to 100%Activity (full inhibition), while stimulated cell controls (+DMSO) were used to normalize 0%Activity (no inhibition). Concentration-response curves were fitted to the signals arising from the resulting fluorescence. The concentration-effect curves were then classified based on curve quality (r2), response magnitude and degree of measured activity, and compounds were subsequently categorized based on their curve class.
# Potency is read from the fitted curve at half-maximal effect.
row,SMILES,Potency
1,O=Cc1cn(Cc2ccc(F)cc2Cl)c2ccccc12,inactive
2,O=c1c2ccccc2nc(/C=C/c2ccc(F)cc2)n1-c1ccccc1O,18.4 µM (active)
3,CC[C@H]1CN2CCc3cc(OC)c(OC)cc3[C@@H]2C[C@@H]1C[C@H]1NCCc2cc(OC)c(OC)cc21,0.116 µM (active)
4,CCC(C)(O)C(=O)OC1C(=O)OC2CC3C(C)=CC(=O)C(O)C3(C)C3C4(O)OCC23C1C(C)C4O (stereo not given),0.231 µM (active)
5,COC(=O)C1=C(c2cc3ccccc3o2)C[C@@H]2CC[C@H]1N2C(=O)NC1CCCCC1,14.6 µM (active)
